Experimental findings from PubChem BioAssay AID720504 (National Center for Advancing Translational Sciences (NCATS), 2013) are described below.

Out of some 360,000 compounds screened, about 10,000 (2.8%) were called active. Roughly 4% stayed inconclusive and do not appear here. The call rests on the fitted dose curve; in most records, active means well fitted inhibition curve with a large enough effect; inconclusive means small, poorly fitted or top-dose-only effect; inactive means flat fitted curve, though single readings scatter. Only a selection was taken, and actives are over-represented in it overall.
On the % scale 0 is the no-effect control and ±100 the full control effect; potency means the concentration at half of the fitted maximal effect.

Chain of Serine/threonine-protein kinase PLK1 (Homo sapiens) (P53350 whole entry, looked up, the tested form may be a part): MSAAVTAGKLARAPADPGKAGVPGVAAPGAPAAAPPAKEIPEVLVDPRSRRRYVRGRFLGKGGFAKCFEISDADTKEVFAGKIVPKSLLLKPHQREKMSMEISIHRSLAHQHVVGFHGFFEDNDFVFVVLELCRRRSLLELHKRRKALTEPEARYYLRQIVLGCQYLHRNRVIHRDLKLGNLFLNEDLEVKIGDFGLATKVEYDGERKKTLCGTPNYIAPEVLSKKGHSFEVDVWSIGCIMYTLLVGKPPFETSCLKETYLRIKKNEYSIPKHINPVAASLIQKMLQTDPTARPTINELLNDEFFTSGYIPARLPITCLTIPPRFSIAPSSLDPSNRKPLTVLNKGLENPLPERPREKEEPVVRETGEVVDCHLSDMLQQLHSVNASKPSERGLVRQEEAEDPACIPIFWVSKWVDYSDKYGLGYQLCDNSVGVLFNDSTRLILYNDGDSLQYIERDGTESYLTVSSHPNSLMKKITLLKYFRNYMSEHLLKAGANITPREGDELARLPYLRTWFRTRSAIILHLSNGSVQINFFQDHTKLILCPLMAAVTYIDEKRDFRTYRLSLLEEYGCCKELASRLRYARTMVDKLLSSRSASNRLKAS

The target of the experiment is Serine/threonine-protein kinase PLK1 (Homo sapiens) (UniProt P53350). The experiment can be described thus: qHTS for Inhibitors of PLK1-PDB (polo-like kinase 1 - polo-box domain): Primary Screen. Further: nearly all actives have a fitted effect of over 65% in size. On max response, negative = inhibition: series mostly up to about 57 µM. Conditions: Plk1 PBD binding of FITC phosphopeptide, fluorescence polarization. An excerpt:
The polo-like kinase 1 (Plk1) is a member of a conserved subfamily of serine / threonine protein kinases that plays a pivotal roles in cell proliferation. It has a C-terminal non-catalytic region called the polo-box domain (PBD) that plays a crucial role in the subcellular localization of the Plk1. […] Furthermore, depletion of the overexpressed Plk1 by RNAi efficiently induces apoptotic cell death in cancer and reduces tumor growth in mouse xenograft models. Thus, targeting Plk1 is an appealing strategy for anti-cancer therapy. Therefore, this project aimed to screen the Molecular Libraries Small Molecule Repository (MLSMR) using a novel approach to find inhibitors that target the Plk1 PBD instead of the conventional N-terminal catalytic domain. This project employed a fluorescence polarization (FP) assay using a FITC-conjugated phospho-9-mer (p-9-mer) peptide and purified human Plk1 PBD protein. The identified small molecule inhibitors of Plk1 PBD can then further be developed into useful tools for biomedical and clinical research that complements or replaces current relevant disease therapy. NIH Chemical Genomics Center [NCGC] NIH Molecular Libraries Probe Centers Network [MLPCN] MLPCN Grant: MH100728 Assay Submitter (PI): Kyung Lee, NCI
Four microliter of 25 nM FITC-p-9-mer + 60 nM Plk1 PBD in buffer solution (final concentrations 25 nM and 60 nM respectively) or 4 uL of 25 nM FITC-p-9-mer (final concentration 25 nM) in buffer will be dispensed into a 1,536 Greiner medium-binding black solid plate. Small molecules at final concentrations of 18 nM to 57 uM and positive control phospho-9-mer (sequence: Ac-PPLHSpTAI-NH2) at final concentrations 26 nM to 57 uM and phospho-13-mer (sequence: Ac-[…]pTAI-NH2) at final concentrations of 1 nM to 2.3 uM will be pin-transferred (23 nL) to the plate via a Kalypsys pin-tool robotics equipped with a 1,536-pin array. The reaction plate will be centrifuged for 1 min at 1000 rpm and incubated at room temperature for 10 min. The FITC fluorescence signals will be read using the PerkinElmer ViewLux plate reader at 480 / 20 nm excitation and 540 / 20 nm S and P polarization emission wavelengths. Reagent bottles will be kept submerged into 4 °C recirculating chiller bath and all liquid lines will be covered with aluminum foil to minimize degradation. Library plates will be screened starting from the lowest to the highest concentrations to minimize compound carryover. Vehicle only plates, with DMSO being pin-transferred instead of compound solutions, will be included regularly throughout the screen to record any systematic shifts in assay signal.
Background: qHTS replaces the single test concentration by a dilution series.
On to `CCOC(=O)CNC(=O)c1nn(-c2cccc(OC)c2)c(=O)c2ccccc12`, for which the max response, negative = inhibition is -5.49% (inactive).

For the compound `COC(=O)[C@]12CCCCC=C1N(Cc1ccc(Cl)cc1Cl)C(=O)[C@H](CC(=O)NCc1cccc3ccccc13)C2`, the max response, negative = inhibition is -11% (inactive).

For the compound `O=C(Cc1ccc(Br)cc1)N1CCN(c2ccccn2)CC1`, the Potency was 29.9 µM (active). As for `CCOc1ccc(Cn2c(SCCCCC#N)nc3c2c(=O)n(C)c(=O)n3C)cc1OCC`, the Potency is 18.9 µM (active).

`Cc1ccnc(NS(=O)(=O)c2ccc(NC(=O)c3ccc(S(=O)(=O)N(C)C)cc3)cc2)n1`: the Potency was 26.7 µM (active). With `O=C(c1ccc[nH]c1=S)N1CCN(S(=O)(=O)c2ccc(Br)cc2Cl)CC1`, the Potency was 26.7 µM (active). For `COc1cccc(OCC(=O)NCCS(=O)(=O)N2CCN(c3ccccc3)CC2)c1`, the max response, negative = inhibition is -0.74% (inactive). Still for that read-out and setting: the value for `CC(=O)c1ccc(Nc2nc(C(N)c3ccccc3Cl)cs2)cc1` (stereo not drawn) was -10.4% (inactive). Still for that read-out and setting: the value for `Cn1nnnc1NCc1ccc(Cl)c(Cl)c1` was -14% (inactive). On to `Oc1ccccc1N1CCN(c2ncnc3sc(-c4ccccc4)cc23)CC1`, for which the Potency was 15 µM (active). With `Cc1c(CCC(=O)N[C@@H](CC(C)C)C(=O)O)c(=O)oc2c(C)c3oc4c(c3cc12)CCCC4`, the Potency is 29.9 µM (active). For `O=C(/C=C/[C@H]1O[C@@H](n2cnc3c(NC(=O)c4ccccc4)ncnc32)[C@H](O)[C@@H]1O)NCc1ccccc1`, the max response, negative = inhibition is -4.8% (inactive). Still for that read-out and setting: the value for `Cc1c(NC(=O)c2coc(=O)c(Br)c2)c(=O)n(-c2ccccc2)n1C` was -12.4% (inactive). Turning to `CCOC1=C2CN(S(=O)(=O)c3ccc(C)cc3)[C@H](c3cccs3)C[C@H]2[C@H]2C(=O)N(c3ccccc3)C(=O)[C@H]2C1`, the max response, negative = inhibition was -0.0091% (inactive).

With `CC(=O)N(C1=C(Cl)C(=O)c2ccccc2C1=O)c1ccc(C(=O)O)cc1`, the Potency was 2.99 µM (active). As to `CC(=O)OCC(C)n1c(=O)c2ccccc2n1C(C)=O` (stereo not drawn), the max response, negative = inhibition was 1.28% (inactive). Same read-out and setting: the figure for `Cn1nc(N)c2ncc(C(Cl)(Cl)Cl)nc21` is -4.91% (inactive); for `Cc1ccccc1S(=O)(=O)Cc1ccc(C(=O)NCCN2CCCCC2C)o1` (stereo not drawn) it is 1.66% (inactive); for `CCCNC(=O)C1(C)CCCN(Cc2cccc(C(F)(F)F)c2)C1` (stereo not drawn) it is -5.05% (inactive). Regarding `COc1ccc(S(=O)(=O)NC(=O)C2(C)CCN2C(=O)COc2ccc(Cl)cc2)cc1` (stereo not drawn), the max response, negative = inhibition is -3.35% (inactive). Same read-out and setting: the figure for `CCOC(=O)Cc1csc(NC(=O)CSc2ccc(Br)cc2)n1` is -1.13% (inactive). The same measure, in the same setting: the value for `CC(=O)Nc1cncc(-c2ccccc2CO)n1` was 3.65% (inactive); that for `CCNC(=O)C1(C)CCCN(Cc2noc(-c3ccccc3OC)n2)C1` (stereo not drawn) was -4.99% (inactive). Consider `CN(C)C1CN(Cc2cn(Cc3ccccc3)nn2)S(=O)(=O)C1` (stereo not drawn), for which the max response, negative = inhibition was -9.56% (inactive). In the case of `CCc1nc2ccc(C(=O)NCCNC(C)=O)cn2c1N(CC)Cc1cccc(Br)c1`, the max response, negative = inhibition was -0.869% (inactive).

With `COc1cc(/C=N/O)cc(Br)c1OS(=O)(=O)c1ccc(C)cc1`, the max response, negative = inhibition was 4.61% (inactive).

For `COc1ccc(NC(=O)C2Cc3c(-c4ccc(Cl)cc4)ccnc3O2)cc1` (stereo not drawn), the max response, negative = inhibition was 1.68% (inactive).

As for `COc1ccc2[nH]cc(CCN3C(=O)c4ccc(C(=O)O)cc4C3=O)c2c1`, the max response, negative = inhibition was -13.3% (inactive). As for `CCC(=O)N1CCC(C)(C(=O)Nc2cc(OC)c(OC)c(OC)c2)C1` (stereo not drawn), the max response, negative = inhibition was 4.76% (inactive). Same read-out and setting: the figure for `Cc1cc(C)c2c(=O)n3c(nc2c1)C(CC(C)C)NC(=O)c1cc2ccccc2cc1-3` (stereo not drawn) is 1.09% (inactive); for `COC(=O)c1ccccc1SC1CC(=O)N(c2cccc(C)c2)C1=O` (stereo not drawn) it is -24.8% (inactive); for `Cc1ccc(S(=O)(=O)CC(=O)Nc2sc(C)c(C)c2C(N)=O)cc1` it is -9.45% (inactive). `COc1ccc(/C=C2/C(=O)OCc3cc(OC)c(OC)cc32)c(OC)c1`: the max response, negative = inhibition is -13% (inactive).

For the compound `O=C(CSc1nnc(-c2ccco2)n1-c1ccccc1)NCCc1ccccc1`, the max response, negative = inhibition was -10.6% (inactive). For the compound `c1ccc(Cc2ccc(OCCn3ccnc3)cc2)cc1`, the max response, negative = inhibition is 4.09% (inactive).

In the case of `CC(=O)Nc1ccccc1NC(=O)c1cc(C)cc(C)c1`, the Potency is 9.47 µM (active).

Turning to `CCCn1c(=O)c(C(=O)Nc2cc(C)ccn2)c(O)c2ccccc21`, the max response, negative = inhibition was -9.12% (inactive). For the compound `COC(=O)[C@@]1(Cc2ccc(OC)cc2)[C@H]2c3cc(C(=O)N4CCCC4)n(Cc4ccc(OC(F)(F)F)cc4)c3C[C@H]2CN1C(=O)c1ccccc1`, the max response, negative = inhibition was 4.68% (inactive). On the same count and under the same terms, the value for `COC(=O)[C@]12CCCCC=C1N(Cc1cccc3ccccc13)C(=O)[C@H](CC(=O)N1CCOCC1)C2` was -13.4% (inactive); that for `COc1ccc(C2/C(=C(/O)c3ccccc3)C(=O)C(=O)N2C)c(OC)c1` (stereo not drawn) was 0.389% (inactive).

Turning to `CC(=O)C[C@@H]1OC[C@H](CO)N1S(=O)(=O)c1ccc(C)cc1`, the max response, negative = inhibition is -6.97% (inactive). The same measure, in the same setting: the value for `COc1ccc(N)c(C)c1` was -0.841% (inactive); that for `O=C(OC1CC2CC1[C@H]1CCCCN1C2=O)N1CCOCC1` (stereo partly drawn) was -1.86% (inactive).
